Experimental data from PubChem BioAssay AID463173 (ICCB-Longwood Screening Facility, Harvard Medical School, 2010).
Among all 52,000 compounds or so, about 4,300 (8.3%) were called active. The sample holds actives, similar compounds and a random draw of the others, so the mix is not that of the screen. Cut-off read from the data, not from the text of the source: active = survival mostly below about 52% (no sharp cut-off); inactive = mostly above about 56%.

System: DeltatarO mutant
Assay: S. aureus survival, RN4220 and DeltatarO strains – OD600, teichoic acid synthesis inhibitors, primary screen (AID 463173)
Details: S. aureus RN4220 wild type/DeltatarO growth, OD600, 18 h, hits give low values, screened at 18.75 µg/mL (by protocol)

SMILES | survival
Cn1c(=O)c2c(-c3ccc(Cl)cc3)n(CCc3ccccc3)cc2n(C)c1=O | 93% (inactive)
Cc1ccc(C(=O)Nc2sc3c(c2C(=O)NCc2ccco2)CCC(C(C)(C)C)C3)cc1 (configuration not stated) | 64% (inactive)
COc1ccc(OC)c(CCNC(=O)c2cc3c(s2)-c2c(C)cccc2OC3)c1 | 79% (inactive)
COc1ccc(CCCc2nnc(SCC(=O)Nc3ccc(Cl)cc3)o2)cc1 | 92% (inactive)
O=C(O)C1CSC2c3ccccc3C(=O)N12 (configuration not stated) | 103% (inactive)
CC(C)Cn1c(N2CCN(C(=O)Nc3ccc(Cl)cc3)CC2)nc2ccccc21 | 102% (inactive)
CCOC(=O)c1ccc2c(c1)sc1nc(-c3ccc(OCC)cc3)cn12 | 44% (active)
CC1=C(C(=O)Nc2ccccc2)C(c2ccncc2)n2nc(SCc3ccccc3Cl)nc2N1 (configuration not stated) | 74% (inactive)
O=C(CC1N=C2c3ccccc3N=C(SCc3ccc(F)cc3)N2C1=O)NC1CCCCC1 (configuration not stated) | 124% (inactive)
O=c1c2oc3ccccc3c2n(Cc2ccccc2Cl)c(=O)n1Cc1ccc2c(c1)OCO2 | 65% (inactive)
O=C(Nc1cc(C(F)(F)F)ccc1Cl)c1cc(-c2cccs2)nc2ccccc12 | 86% (inactive)
Cc1sc2ncn(CC(=O)N3CCN(c4cccc(Cl)c4)CC3)c(=O)c2c1S(=O)(=O)N1CCN(c2ncccn2)CC1 | 63% (inactive)
COc1ccc(C(C)=O)cc1CSc1nc(Nc2ccc(F)c(F)c2)c2ccccc2n1 | 25% (active)
Cc1ccc(OCC(=O)Nc2ccc(Cl)c(-c3nc4ccccc4[nH]3)c2)cc1C | 43% (active)
COc1ccc(OC)c(/C=C/C(=O)Nc2ccc(C(=O)OCCC(C)C)cc2)c1 | 33% (active)
COc1ccc(NC(=O)c2noc3c2CCCC3)cc1Cl | 83% (inactive)
Cc1ccc(-n2c(=O)c3ccccc3n(CC(=O)Nc3cccc(C(F)(F)F)c3)c2=O)cc1 | 63% (inactive)
CCOC(=O)c1ccc(N2C(=O)c3n[nH]c(-c4ccco4)c3C2c2ccc(C(=O)OC)cc2)cc1 (configuration not stated) | 89% (inactive)
CC(=O)c1cccc(NC(=O)Cn2c(=O)c(CNc3ccc(C)cc3)cc3cc4c(cc32)OCCO4)c1 | 91% (inactive)
Cc1ccc(CNC(=O)Cc2c(C(=O)O)c(C)cn2C)cc1 | 89% (inactive)
CCc1nn(Cc2cc(C)ccc2C)c(=O)c2cc3cc(C)ccc3n12 | 95% (inactive)

SMILES | survival
COc1ccc(NC(=O)C2CCCN(C(=O)c3cnn(-c4ccc(F)cc4)c3-n3cccc3)C2)cc1 (configuration not stated) | 47% (active)
CCN(CC)C(=O)COc1ccc2ccc(=O)oc2c1 | 84% (inactive)
Cc1ccc(-c2ccc(CCC(=O)O)n2-c2ccc(C(C)C)cc2)cc1 | 44% (inactive)
CCc1ccc(NC(=O)CC(c2cc(OC)c(OC)c(OC)c2)N2Cc3ccccc3C2=O)cc1 (configuration not stated) | 79% (inactive)
Cc1cccc(NC(=O)CSc2nnc3[nH]c(=O)cc(C)n23)c1C | 75% (inactive)
COc1cccc(C2CC(=O)Nc3c2c(=O)n(C)c2ncnn32)c1OC (configuration not stated) | 166% (inactive)
Cc1cccc(C)c1OCc1cc(=O)n2c(-c3ccccc3)csc2n1 | 19% (active)
COc1ccc(-c2nc(S(=O)(=O)c3ccc(C)cc3)c(N3CCCCC3)o2)cc1 | 54% (inactive)
CCc1cccc(NC(=O)CN(c2ccc(C)c(C)c2)S(=O)(=O)c2ccsc2C(=O)OC)c1 | -5% (active)
COc1ccc(-n2c(=O)c3ccc(C(=O)NCc4ccc(C)cc4)cc3n(CC(=O)Nc3cccc(F)c3)c2=O)cc1 | 79% (inactive)
O=C(Cc1ccccc1)Nc1cc(-c2nc3cc(Cl)ccc3o2)ccc1Cl | 68% (inactive)
CCc1ccc(-c2cn3c(n2)sc2cc(C(=O)NCCC4=CCCCC4)ccc23)cc1 | 70% (inactive)
CC(=O)Nc1ccc(S(=O)(=O)NCC2CCC(C(=O)NCc3ccccc3)CC2)cc1 (configuration not stated) | 71% (inactive)
Cc1ccc(Nc2nc(N)nc(CSc3nccn3C)n2)cc1 | 93% (inactive)
CCOC(=O)Cn1nnc(-c2ccccc2)n1 | 95% (inactive)
COc1ccccc1N1CCN(C(=O)c2cc(-c3ccccc3O)on2)CC1 | 61% (inactive)
CCN1CCN(Cc2c(O)ccc3oc(C)c(C(=O)Nc4ccc(OC)cc4)c23)CC1 | 78% (inactive)
CCCOc1ccc(CNC(=O)C(CC)n2nc(C)c3sc4ccccc4c3c2=O)cc1 (configuration not stated) | 69% (inactive)
S=C(NCc1ccc2c(c1)OCO2)Nc1ccccc1 | 97% (inactive)
Cc1ccc(CNC(=O)NC2COc3ccccc3C2)cc1 (configuration not stated) | 107% (inactive)
NC(Cc1c[nH]c2ccccc12)C(=O)NCc1ccccc1 (configuration not stated) | 92% (inactive)

SMILES | survival
CCOC(=O)C(C)NC(=O)c1cc2c(=O)[nH]c3ccc(C)cc3c2s1 (configuration not stated) | 57% (inactive)
COc1ccc(C(=O)Nc2ccccc2-c2nc3ccccc3s2)cc1OC | 7% (active)
COc1ccc(NC(=O)CCCc2nnc3n(C(C)C)c(=O)c4sccc4n23)cc1Cl | 93% (inactive)
COc1ccc(-n2nc3ccc(NC(=O)c4cccc(OCCC(C)C)c4)cc3n2)cc1 | 121% (inactive)
CC(C)C(NS(=O)(=O)c1ccc2c(c1)oc(=O)n2C)C(=O)NCCc1ccccc1 (configuration not stated) | 89% (inactive)
O=C(CSc1nc2c([nH]c3ccccc32)c(=O)n1-c1ccccc1)N1CCCCC1 | 73% (inactive)
CCOC(=O)c1c(-c2ccccc2)csc1NC(=O)c1cc(-c2cccc(OC)c2)on1 | 43% (active)
COc1ccc(N(CC(=O)Nc2ccc(Cl)cc2C)S(=O)(=O)c2ccccc2)c(OC)c1 | 113% (inactive)
COc1ccc(N2CCN(C(=O)c3cc(-c4ccc(C)c(F)c4)on3)CC2)cc1 | 92% (inactive)
COC(=O)c1c(SC)nc2ccccc2c1OCc1ccccc1C | 105% (inactive)
Cc1ccc(CNC(=O)CCC(=O)N2CC(C)Sc3ccccc32)cc1 (configuration not stated) | 45% (active)
CCCNC(=O)C(C)n1nc(C)c2c(C)n(-c3ccccc3)nc2c1=O (configuration not stated) | 102% (inactive)
CCOc1ccccc1NC(=O)CCCc1nc(-c2ccccc2Cl)no1 | 38% (active)
Cc1ccc(-n2c(=O)c3c(c4cc(C)ccc4n3C)n(CC(=O)NCc3ccccc3Cl)c2=O)cc1 | 74% (inactive)
Cc1ccc(OCc2nc(C#N)c(NCCc3ccccc3)o2)cc1 | 35% (active)
O=C(Cn1cc(SCc2ccc(F)cc2)c2ccccc21)N1CCCCC1 | 79% (inactive)
Cc1ccc(Cl)cc1NCc1nnc2n1CCCCC2 | 101% (inactive)
Cc1ccc(/C=C(\C#N)c2nc3ccccc3c(=O)[nH]2)cc1 | 93% (inactive)
CCCSc1nnc2[nH]c(=O)cc(C)n12 | 124% (inactive)
Cc1ccc(NS(=O)(=O)c2ccc3c(c2)n(C)c(=O)n3C)cc1C | 67% (inactive)
